A selection: hits, their analogues and other compounds. The true share with any hit is near 2.8%.
Platelet DG rel: modulates dense granule release in human platelets; human platelet-rich plasma, SFLLRN dense granule ATP release, luminescence; inhibition, %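 (compounds screened at 7.5 µM in platelet-rich plasma)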; hit rate 0.22% among 300,000; AID 1663;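 active means mean replicate score, as percent of positive control, at or above 50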
PolyA inhibitor: yeast polyadenylation inhibition; S. cerevisiae SKY197-pL101 polyadenylation reporter, beta-gal luminescence; efflux-impaired pdr1/pdr3 knockout yeast; score 100 = 6 SD above DMSO; activity score, % at 12 µM; hit rate 0.02% among 300,000;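 active means lowest replicate activity score at least 50, where 100 means six control SD above control mean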;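 further: yeast exposed to compound for 9 h at 30 °C; higher score means more reporter readthrough which indicates perturbed polyadenylation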
AHR act: human AHR activation; AHR-responsive luciferase reporter cells, luminescence; activation, % at 5 µM; hit rate 2.5% among 320,000; in the data active means activation above about 47%
Target sequence (P35869 whole entry, looked up): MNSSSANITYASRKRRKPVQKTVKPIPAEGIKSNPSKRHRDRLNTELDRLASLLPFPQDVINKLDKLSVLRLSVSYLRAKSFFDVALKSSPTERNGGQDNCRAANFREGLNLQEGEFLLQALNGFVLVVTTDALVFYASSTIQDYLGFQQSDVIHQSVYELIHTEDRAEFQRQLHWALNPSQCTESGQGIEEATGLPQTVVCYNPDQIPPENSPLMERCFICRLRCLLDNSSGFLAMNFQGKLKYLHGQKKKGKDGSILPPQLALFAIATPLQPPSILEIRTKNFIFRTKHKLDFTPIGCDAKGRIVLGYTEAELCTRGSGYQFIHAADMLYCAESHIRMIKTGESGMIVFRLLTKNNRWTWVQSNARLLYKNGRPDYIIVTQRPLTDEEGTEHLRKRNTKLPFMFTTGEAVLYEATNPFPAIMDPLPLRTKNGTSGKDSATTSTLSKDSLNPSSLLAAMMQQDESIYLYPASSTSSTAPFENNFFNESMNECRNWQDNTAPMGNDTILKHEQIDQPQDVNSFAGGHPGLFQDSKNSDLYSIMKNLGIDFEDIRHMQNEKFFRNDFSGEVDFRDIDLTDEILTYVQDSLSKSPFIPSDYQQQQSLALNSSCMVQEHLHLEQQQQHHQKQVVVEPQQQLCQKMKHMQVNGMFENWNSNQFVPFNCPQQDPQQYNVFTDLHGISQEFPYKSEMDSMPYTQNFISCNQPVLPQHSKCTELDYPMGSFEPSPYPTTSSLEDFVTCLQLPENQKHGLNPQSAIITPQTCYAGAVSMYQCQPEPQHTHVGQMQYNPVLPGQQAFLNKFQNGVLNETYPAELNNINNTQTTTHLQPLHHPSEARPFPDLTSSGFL
HIF act: HIF pathway transcriptional activation; hit rate 0.32% among 300,000; AID 1910; U2OS HRE-luciferase reporter, luminescence; normalized: DMSO 0%, desferrioxamine 100%; activation, % at 7.5 µM (by protocol);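 active means mean activation of at least 10% of the iron chelator positive control signal, with at least half of replicates also reaching 10%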
pCIP destab: compounds decreasing mouse p/CIP protein stability; decrease of EGFP signal, % at 10 µM; F442A p/CIP-EGFP cells, EGFP fluorescence, 16 h; AID 1984; hit rate 0.01% among 290,000; Q05BA5;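 active means EGFP signal decrease of at least 30% at 10 µM or well 3 SD below plate mean, unless failing retest; inactive means the rest, including hits failing retest or dose response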
AHR act cf: human AHR activation, confirmation. shares compounds with AHR act. human cells, AHR-responsive luciferase reporter, luminescence. activation, % at 9 µM. hit rate 87% among 2,300; in the data active means activation above about 49%;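 further: HepG2 hepatoma cells carrying a DRE-driven firefly luciferase reporter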
PXR act counter: activates human PXR in AHR activator counter-screen. shares compounds with AHR act. cell-based PXR reporter, luciferase luminescence. activation, % at 11.6 µM. hit rate 88% among 2,300; in the data active means activation above about 11%;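 further: human hepatoma DPX-2 cells expressing full-length human PXR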
Large screens that a line does not name were inactive (follow-up assays come after a bar, where shown).

Cc1ccc(NCCC(=O)c2cccs2)cc1Cl	AHR act 86 | AHR act cf 69 | PXR act counter 12
Cc1cc(S(=O)(=O)N2CCCCC2CCNC(=O)C(=O)NCC2CCCO2)ccc1F (stereo unspecified)	none (no result: pCIP destab)
CC1=NN(C(N)=S)C(=O)C1N=Nc1cccc(Cl)c1 (stereo unspecified)	AHR act 85 | AHR act cf 148 | PXR act counter 27
Cc1cc(C)c(C#N)c(SCC(=O)c2cccs2)n1	AHR act 165 | AHR act cf 112 | PXR act counter 28
CCn1c(SCC(=O)N2CCCCCC2)nc2c([nH]c3ccccc32)c1=O	AHR act 128 | AHR act cf 102 | PXR act counter 182
CC(=O)Nc1ccc(NC(=O)CSc2ccccn2)cc1	none
COc1cccc(NC(=O)Nc2ccc3c(c2)OCO3)c1	AHR act 110 | AHR act cf 65 | PXR act counter 38
Cc1[nH]n(C(N)=S)c(=O)c1N=Nc1cccc(Cl)c1	AHR act 114 | AHR act cf 115 | PXR act counter 13
O=C(NNC(=O)c1sccc1-n1cccc1)c1ccccc1	AHR act 137 | AHR act cf 128 | PXR act counter 48
CC1CN(c2nc(-c3ccc(Br)cc3)nnc2-c2ccccc2)CC(C)N1 (stereo unspecified)	AHR act 87 | AHR act cf 47 | PXR act counter 21
Cc1cc(SCC(=O)c2cccs2)nc2c(C)cccc12	AHR act 83 | AHR act cf 100 | PXR act counter 65
CCc1ccccc1NC(=O)Nc1ccc2c(c1)OCO2	AHR act 87 | AHR act cf 92 | PXR act counter 86
O=C(NCc1ccc2c(c1)OCO2)c1ccccc1	none
CCOc1ccccc1C(=O)NCC(=O)Nc1ccc2c(c1)OCO2	AHR act 83 (no result: Platelet DG rel, PolyA inhibitor, HIF act, pCIP destab) | AHR act cf 100 | PXR act counter 102
COc1cc(-c2cc(-c3ccc(N)cc3)[nH]c(=O)c2C#N)cc(OC)c1OC	AHR act 101 | AHR act cf 84 | PXR act counter 17
O=C(Nc1ccc(-c2nc3cc(Cl)ccc3c(=O)o2)cc1)c1ccco1	none
Cc1ccc(/C=N\Nc2nc3ccc(Cl)cc3[nH]2)o1	AHR act 165, HIF act 13 | AHR act cf 117 | PXR act counter 22
CN1CCN(/N=C/c2ccc(-c3ccccc3)cc2)CC1	none
Cc1ccsc1C1CC(=O)Nc2ccccc2S1 (stereo unspecified)	AHR act 88 | AHR act cf 112 | PXR act counter 39
CN(C)c1ccc(/C=N\Nc2ccccn2)cc1	none
Fc1ccc(Br)cc1/C=N/N1CCN(c2ccccc2)CC1	AHR act 120 | AHR act cf 117 | PXR act counter 18
CC(=O)c1c(C)n(-c2ccccc2)c2ccc(OCC(N)=O)cc12	none
CCC(Oc1ccccc1OC)C(=O)Nc1ccc2c(c1)OCO2 (stereo unspecified)	AHR act 115 | AHR act cf 115 | PXR act counter 56
CN1C2CCC1CC(NS(=O)(=O)c1ccc(C#N)cc1)C2 (stereo unspecified)	none
COC(=O)C(=Cc1ccc(OCc2ccc([N+](=O)[O-])cc2)c(OC)c1)C(=O)OC	none
CCOC(=O)c1cnc2c(C)c(Cl)ccc2c1Nc1ccc(S(=O)(=O)Nc2ncccn2)cc1	none
COc1ccc(OC)c(C(c2nnnn2CCC(C)C)N2CCN(C(=O)c3ccco3)CC2)c1 (stereo unspecified)	none
Cc1onc(C(=O)NC2CCCCC2)c1[N+](=O)[O-]	none
CCOc1ccccc1C(=O)N[C@H](C(=O)OCc1cc([N+](=O)[O-])cc2c1OCOC2)C(C)C	none
COc1ccc(C)cc1NC(=O)C(OC(=O)C1=NNC(=O)CC1)c1ccccc1 (stereo unspecified)	AHR act 83 (no result: Platelet DG rel, PolyA inhibitor, HIF act, pCIP destab) | AHR act cf 99 | PXR act counter 36
COc1ccc(-c2nc3ccccc3c(=O)[nH]2)cc1	AHR act 110 | AHR act cf 106 | PXR act counter 23
Cn1c(=O)n(C)c2cc(NC(=O)c3cccc([N+](=O)[O-])c3)c(Br)cc21	AHR act 101 | AHR act cf 101 | PXR act counter inactive
CC(C)(C)OC(=O)N[C@@H](CC(=O)OCc1ccccc1)C(=O)O	none
O=[N+]([O-])c1ccc(C2CC(c3ccccc3)=Nc3ccccc3S2)cc1 (stereo unspecified)	none
O=C(NC(=S)Nc1cccc2ncccc12)c1cccs1	none
O=C(NNC(=O)c1sccc1-n1cccc1)Nc1ccccc1	AHR act 92 | AHR act cf 126 | PXR act counter 61
O=C(N/N=C/c1ccc(-c2ccccc2[N+](=O)[O-])o1)c1cncc(Br)c1	AHR act 83 | AHR act cf 76
N/C(=N\OC(=O)c1ccc2ccccc2c1)c1ccc(Br)cc1	none
Cc1c(C(=O)N/N=C/c2ccc(-c3ccccc3[N+](=O)[O-])o2)sc(N)c1C#N	AHR act 133 | AHR act cf 163 | PXR act counter 50
O=C(N/N=C\c1ccc(Cl)cc1)c1sccc1-n1cccc1	AHR act 97 | AHR act cf 124 | PXR act counter 24
N#C/C(=C\c1ccc(-c2ccc(F)cc2)o1)C(=O)Nc1nc(-c2cccs2)cs1	AHR act 142 | AHR act cf 58 | PXR act counter 22
COc1ccc(/C=N\NC(=O)c2ccccc2OC)cc1COc1ccccc1C	AHR act 96 | AHR act cf 109 | PXR act counter 35
CN1CCN(c2ccc(Cl)cc2NC(=O)C2COc3ccccc3O2)CC1 (stereo unspecified)	AHR act 108 | AHR act cf 90 | PXR act counter 30
CN1CCN(CCNC(=O)Cn2c(=O)c3cccn3c3ccc(F)cc32)CC1	none
COc1cc(NC(=O)c2c(F)c(F)c(F)c(F)c2F)c(OC)cc1Cl	none
Cc1ccccc1OC(C)C(=O)Nc1ccc2c(c1)OCO2 (stereo unspecified)	AHR act 102 | AHR act cf 51 | PXR act counter 36
Cn1nnc(NC(=S)NC(=O)c2cccc3ccccc23)n1	none (no result: HIF act)
CCOC(=O)c1c(Nc2ccc(Cl)cc2)sc(/C=C2\C=Nc3ccccc32)c1O	none
Cc1cccc(CSC2=NCCN2S(=O)(=O)c2ccc(F)cc2)c1	none
CC(C)NS(=O)(=O)c1ccc(NCCCn2ccnc2)c([N+](=O)[O-])c1	none
O=C(OCC(=O)N1CCCC1)c1ccccc1C(=O)c1ccccc1	none (no result: Platelet DG rel, PolyA inhibitor, HIF act, pCIP destab)
C=CCn1c(O)c(N=NC(=S)Nc2cccc(C)c2)c2ccccc21	AHR act 123 | AHR act cf 78 | PXR act counter 59

Source: PubChem
